Experimental data from PubChem BioAssay AID1578 (Sanford-Burnham Center for Chemical Genomics, 2009).
The campaign covered roughly 290,000 compounds. About 3,000 (1%) were called active. The entries come from a sample that favours actives as a whole. A number with no mark means an inactive call. Rule as the data show it: active = inhibition mostly above about 36% (no sharp cut-off); inactive = mostly below about 34%.

Assay: inhibition of NOD1-driven NF-kB reporter – cell-based, luminescence, uHTS, primary screen (AID 1578);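 also: HEK-293T reporter cells stimulated with the NOD1 agonist gamma-tri-DAP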
Conditions: NOD1-driven NF-kB luciferase reporter cells, at 4 µM, hits give high values

Q: With `c1ccc(CN=C2NN=C(c3cc4ccccc4o3)CS2)cc1` as the compound, how does the inhibition read?
A: The inhibition was -43%.

Q: For `O=C(NC1CC2CCC(C1)N2Cc1ccco1)c1ccccc1` (centres undefined), which inhibition is on record?
A: The inhibition was -29.6%.

Q: With `Cc1cc(=O)[nH]c(N/N=C/c2cn(CCC#N)nc2-c2ccccc2)n1` as the compound, how does the inhibition read?
A: The inhibition was -41.6%.

Q: For `Cn1c(=O)c2c(nc(SCC(=O)NCC3CCCO3)n2Cc2ccc(F)cc2)n(C)c1=O` (centres undefined), which inhibition is on record?
A: Its inhibition is -8.2%.

Q: With `O=S(=O)(c1ccc(F)cc1)c1snnc1-c1ccccc1` as the compound, how does the inhibition read?
A: Its inhibition is 24.9%.

Q: For `O=C1CCc2cc(S(=O)(=O)NC(Cc3ccccc3)C(=O)NC3CCCC3)ccc2N1` (centres undefined), which inhibition is on record?
A: The inhibition was -11.4%.

Q: For `CC(=O)Nc1ccc(Br)c2ccccc12`, which inhibition is on record?
A: The inhibition was -4.6%.

Q: Which inhibition does the source give for `CCCN(CC(=O)Nc1ccc(C(C)=O)cc1)CC(=O)Nc1ccccc1C` here?
A: The inhibition was -32.2%.

Q: With `Clc1ccccc1OCCn1cnc2ccccc21` as the compound, how does the inhibition read?
A: The inhibition was -21.1%.

Q: Which inhibition does the source give for `Cc1ccc(/C=C/C(=O)c2c(C)nc3ccccn23)cc1` here?
A: The inhibition was -11.3%.

Q: Which inhibition does the source give for `Cc1nnc(NC(=O)c2c(F)c(F)c(F)c(F)c2F)s1` here?
A: The inhibition was -22.9%.

Q: For `Cc1nc(=S)c2c([nH]1)-c1ccccc1CC21CCCCC1`, which inhibition is on record?
A: Its inhibition is 104% (active).

Q: With `O=C(N/C(=C\c1cccs1)C(=O)N1CCOCC1)c1ccco1` as the compound, how does the inhibition read?
A: The inhibition was -12.2%.

Q: Which inhibition does the source give for `CCC(C)NC(=O)C(Cc1ccccc1)n1cccc1` (centres undefined) here?
A: Its inhibition is -8%.

Q: For `COc1ccc(OCCC(=O)N2CCOCC2)cc1`, which inhibition is on record?
A: The inhibition was -24%.

Q: With `Cc1ccc2nc(NC(=O)CCCc3nc4ccccc4s3)sc2c1` as the compound, how does the inhibition read?
A: Its inhibition is -29%.

Q: For `Cc1ccc2c(c1)N(C(=O)CCC(=O)NCc1cccnc1)CC(C)O2` (centres undefined), which inhibition is on record?
A: Its inhibition is -33%.

Q: For `O=C1N(c2ccccc2)C[C@@H]2C[C@@H](c3cccc4c3OCO4)N3CCC[C@@]123`, which inhibition is on record?
A: The inhibition was -27.6%.

Q: Which inhibition does the source give for `COc1cc(-c2cc(C(=O)Nc3cccc(C(C)=O)c3)c3ccccc3n2)cc(OC)c1OC` here?
A: The inhibition was 63.6% (active).

Q: Which inhibition does the source give for `COC(=O)CCC(=O)NNC(=O)C1CC1(c1ccccc1)c1ccccc1` (centres undefined) here?
A: The inhibition was 0.4%.

Q: With `CN1CCN(NC(=O)C23CC4CC(CC(C4)C2)C3)CC1` as the compound, how does the inhibition read?
A: The inhibition was -2.4%.

Q: Which inhibition does the source give for `N#Cc1cc(Cl)c(NCC2CCCO2)cc1C#N` (centres undefined) here?
A: Its inhibition is 83.4% (active).

Q: With `CCCC(=O)NC(c1cccs1)c1cc(Cl)c2cccnc2c1O` (centres undefined) as the compound, how does the inhibition read?
A: The inhibition was 55.3% (active).

Q: Which inhibition does the source give for `COc1ccc(-n2c(Cc3cccn3C)nnc2SCC(=O)Nc2cccc(C)c2C)cc1` here?
A: Its inhibition is 33.3%.

Q: For `Cc1csc(NC(=O)c2cc3c(s2)CCCC3)n1`, which inhibition is on record?
A: The inhibition was -106%.

Q: For `CCCCCCN1C2=NCCN2c2ccccc21`, which inhibition is on record?
A: The inhibition was -24.5%.

Q: For `Cc1ccccc1NC(=O)c1ccc(Nc2c([N+](=O)[O-])cc([N+](=O)[O-])c3ccccc23)cc1`, which inhibition is on record?
A: The inhibition was 76.4% (active).

Q: For `CN=c1scc(-c2ccccc2Br)n1/N=C/c1ccc[nH]1`, which inhibition is on record?
A: Its inhibition is 12.4%.

Q: With `O=C(/C=C/c1ccc([N+](=O)[O-])o1)NNC(=O)c1ccc(F)cc1` as the compound, how does the inhibition read?
A: The inhibition was 66.9% (active).

Q: With `COC(=O)C(C)n1cnc2c(nnn2-c2ccccc2)c1=O` (centres undefined) as the compound, how does the inhibition read?
A: Its inhibition is -9.8%.

Q: Which inhibition does the source give for `CCc1nc(SCC(=O)Nc2ccccc2C(=O)OC)n[nH]1` here?
A: The inhibition was -16.5%.

Q: With `COc1ccc(Cl)cc1C(=O)Nc1cccc2ncccc12` as the compound, how does the inhibition read?
A: The inhibition was 13.1%.

Q: For `Cc1nnc2n(c1=O)C(CS(=O)(=O)c1ccccc1)CS2` (centres undefined), which inhibition is on record?
A: The inhibition was 9.4%.

Q: With `Cc1cc(C)c2c(N)c(C(=O)c3ccccc3Cl)sc2n1` as the compound, how does the inhibition read?
A: The inhibition was 0.3%.

Q: Which inhibition does the source give for `Cc1ccc(C(=O)Nc2cnc3ccccc3c2)cc1` here?
A: The inhibition was 81.8% (active).

Q: For `O=C(NCCCNC(=O)c1c(F)cccc1F)c1c(F)cccc1F`, which inhibition is on record?
A: The inhibition was 1.4%.

Q: With `COc1cc2c(cc1OC)CN(C(=O)COc1ccc(C#N)cc1)CC2` as the compound, how does the inhibition read?
A: Its inhibition is 10%.

Q: For `S=C(NCc1ccco1)N1CCN(Cc2ccco2)CC1`, which inhibition is on record?
A: Its inhibition is -6.3%.

Q: For `COC(=O)c1ccc(NC(=O)NCCCl)cc1`, which inhibition is on record?
A: Its inhibition is -34.1%.

Q: Which inhibition does the source give for `Cc1cccc(C)c1NC(=S)NCCc1ccc(O)c(O)c1` here?
A: Its inhibition is -28.1%.

Q: For `C#Cc1ccc([C@@H]2C=C(C(=O)N3CCN(Cc4ccc5c(c4)OCO5)CC3)O[C@H](OCCCCO)C2)cc1`, which inhibition is on record?
A: Its inhibition is -5.3%.

Q: With `CCOc1ccc(NC(=O)Nc2cc(OCC(F)(F)F)cc(OCC(F)(F)F)c2)cc1` as the compound, how does the inhibition read?
A: Its inhibition is -32.9%.

Q: Which inhibition does the source give for `CCc1noc(C)c1C(=O)Nc1ccccc1C(C)(C)C` here?
A: The inhibition was 38.7%.

Q: Which inhibition does the source give for `COc1cc(C(C(=O)NC2CCCCC2)N(Cc2ccco2)C(=O)c2cnccn2)cc(OC)c1OC` (centres undefined) here?
A: Its inhibition is -34.1%.

Q: With `CC(=O)OCC(=O)Nc1cc(S(=O)(=O)N2CCCCCC2)ccc1Cl` as the compound, how does the inhibition read?
A: The inhibition was -22.1%.

Q: For `O=C(CSc1nc2ccccc2o1)Nc1nc2ccccc2s1`, which inhibition is on record?
A: Its inhibition is 25.3%.

Q: With `CN(CCOC(=O)c1ccco1)Cc1ccccc1` as the compound, how does the inhibition read?
A: The inhibition was 3.9%.

Q: With `Nn1c(Cc2ccccc2)n[nH]c1=S` as the compound, how does the inhibition read?
A: The inhibition was -24.7%.

Q: Which inhibition does the source give for `CC(C)C(NC(=O)c1ccc(F)cc1)C(=O)NCC1CCCO1` (centres undefined) here?
A: Its inhibition is -6.2%.
